Data from PubChem BioAssay (Tox21).
Records with an inconclusive call do not appear. Calls of active or inactive are those of the source. Unless noted, calls follow the shape of the dose curve; as a rule, active = well fitted curve in the direction sought with a large enough effect in the repeat runs; inconclusive = weak or mixed curves; inactive = no such curve, though single readings can be large; an effect the other way counts as inactive or inconclusive.

Legend:
[1] = qHTS assay to identify small molecule antagonists of the vitamin D receptor (VDR) signaling pathway - cell viability counter screen (AID 743225); also: nearly all actives have a fitted effect of over 50% in size
Outline: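 Cytotoxicity toward the VDR-bla HEK 293T line was scored by ATP-based CellTiter-Glo luminescence, read in the wells already used for the beta-lactamase readout after 16 h compound treatment under 3 nM 1-alpha,25-dihydroxyvitamin D3 stimulation.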

[2] = qHTS assay to identify small molecule agonists of the NFkB signaling pathway - cell viability counter screen (AID 1159515; calls by dose curve; also: series mostly up to about 61 µM; nearly all actives have a fitted effect of over 55% in size)
Outline: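 Luminescence from CellTiter-Glo (30 min, room temperature) gives viability, measured in the same wells as the beta-lactamase reporter read. Cells were NFkB-bla ME-180, 2,000 per well, treated 5 hr with compounds.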

[3] = qHTS assay to identify small molecule agonists of the endoplasmic reticulum stress response signaling pathway (AID 1159516; active = well fitted activation curve with a large enough effect in the signal ratio in the repeat runs, not every such curve was filed as active; the % refers to the signal ratio)
Outline: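 Read-out is beta-lactamase cleavage of a FRET substrate (405 nm excitation; 460 and 530 nm emissions) in ESRE-bla HeLa cells after a 5 hr compound exposure at 37 C. Substrate incubation ran 2 hr at room temperature.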

[4] = qHTS assay to identify small molecule agonists of the endoplasmic reticulum stress response signaling pathway - cell viability counter screen (AID 1159517; calls by dose curve;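 also: HeLa cells carrying an ER stress response element beta-lactamase reporter; series mostly up to about 61 µM; nearly all actives have a fitted effect of over 50% in size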)
Outline: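 Counter-screen wells were identical to the reporter wells. Cells were plated at 1,500 per well and dosed for 5 hr, then read for luminescence 30 min after CellTiter-Glo addition.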

[5] = qHTS assay to identify small molecule antagonists of the retinoid-related orphan receptor gamma (ROR-gamma) signaling pathway - cell viability counter screen (AID 1159520); also: nearly all actives have a fitted effect of over 50% in size
Outline: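 Tet-on ROR gamma CHO cells were given compounds for 2 hr, then doxycycline hyclate at 1 uM final, and incubated 16 hr at 37 C. Viability was measured as ATP content by CellTiter-Glo luminescence.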

[6] = biological target: Nuclear receptor ROR-gamma (Homo sapiens) (UniProt P51449); experiment: qHTS assay to identify small molecule antagonists of the retinoid-related orphan receptor gamma (ROR-gamma) signaling pathway (AID 1159521;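 also: CHO cells with doxycycline inducible ROR-gamma driving an RORE luciferase reporter; top concentration of the series differs between compounds; nearly all actives have a fitted effect of over 50% in size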)
Outline: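 Readout: ONE-Glo luciferase luminescence, 30 min at room temperature. System: Tet-on RORγ CHO, RORE-LUC. Sequence: compound 2 h, doxycycline 1 uM final, 16 h at 37 C.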

[7] = qHTS assay to identify small molecule agonists of the AP-1 signaling pathway - cell viability counter screen (AID 1159525; calls by dose curve; also: nearly all actives have a fitted effect of over 55% in size)
Outline: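 AP-1-bla ME-180 cells in Opti-MEM with 0.5% dialyzed FBS, compound exposure 5 h at 37 C in 15-point titration. Viability read in the same wells as ATP content by CellTiter-Glo luminescence, normalised to tetra-n-octylammonium bromide and DMSO controls.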

[8] = qHTS assay to identify small molecule agonists of the AP-1 signaling pathway (AID 1159526; calls by dose curve)
[9] = biological target: Retinoic acid receptor RXR-alpha (Homo sapiens) (UniProt P19793); experiment: qHTS assay to identify small molecule agonists of the RXR signaling pathway (AID 1159527; calls by dose curve; also: nearly all actives have a fitted effect of over 35% in size)
Outline: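 Reporter activation is measured as beta-lactamase activity via FRET substrate cleavage (emission 460/530 nm) in HEK 293T cells expressing an RXR-alpha-driven bla construct, following 16 hr compound exposure at 37 C.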

[10] = qHTS assay to identify small molecule agonists of the RXR signaling pathway - cell viability counter screen (AID 1159529)
Outline: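 Tox21 10K compounds were tested for cytotoxicity against GeneBLAzer RXR-alpha HEK 293T cells grown in 2% charcoal-stripped FBS. Exposure lasted 16 hr at 37 C, 5% CO2; viability read by CellTiter-Glo luminescence.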

[11] = qHTS assay to identify small molecule antagonists of the retinoid acid receptor (RAR) signaling pathway - cell viability counter screen (AID 1159551); also: nearly all actives have a fitted effect of over 35% in size
Outline: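 Luminescent ATP quantitation (CellTiter-Glo) gave cell viability in C3RL4 cells exposed to test chemicals for 6 h at 37 C alongside 1 uM final retinol.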

[12] = qHTS assay to identify small molecule antagonists of the estrogen related receptor (ERR) signaling pathway from Tox21 library - cell viability counter screen (AID 1224834); also: nearly all actives have a fitted effect of over 30% in size
Outline: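 Fluorescence from CellTiter-Fluor gives the viability read-out, taken 30 min after reagent addition. Before that, ERR cells seeded 6 h earlier were incubated with compounds for 17.5 h at 37 C.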

[13] = biological target: Luciferin 4-monooxygenase (Photinus pyralis) (UniProt P08659); experiment: qHTS assay to identify small molecule inhibitors of firefly luciferase (AID 1224835); also: series mostly up to about 120 µM; nearly all actives have a fitted effect of over 25% in size
Outline: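 Biochemical qHTS: compounds run as interplate titrations against purified firefly enzyme, with D-luciferin and ATP each at its KM concentration. Light output recorded by CCD imaging.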

[14] = qHTS assay to identify small molecule agonists of the constitutive androstane receptor (CAR) signaling pathway - cell viability counter screen (AID 1224836); also: series mostly up to about 92 µM; nearly all actives have a fitted effect of over 45% in size
Outline: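 Fluorescence from CellTiter-Fluor indicates live cells after 23 h exposure. The human hepatoma line expresses hCAR and a CYP2B6-2.2kb reporter. Incubation medium contains 0.75 uM PK11195 (final).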

[15] = qHTS assay to identify small molecule antagonists of the constitutive androstane receptor (CAR) signaling pathway - cell viability counter screen (AID 1224837); also: series mostly up to about 92 µM; nearly all actives have a fitted effect of over 45% in size
Outline: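 HepG2-CYP2B6-hCAR cells, 2500/well, 4 hr pre-incubation; compound titration, 15 conc.; CITCO 50 nM final; 23 hr, 37 C/5% CO2; CellTiter-Fluor, fluorescence intensity.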

[16] = biological target: Nuclear receptor subfamily 1 group I member 3 (Homo sapiens) (UniProt Q14994); experiment: qHTS assay to identify small molecule antagonists of the constitutive androstane receptor (CAR) signaling pathway (AID 1224838);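 also: HepG2 cells stably expressing hCAR with CYP2B6 luciferase reporter stimulated by CITCO; nearly all actives have a fitted effect of over 40% in size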
Outline: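 HepG2-CYP2B6-hCAR cells; 4 h pre-incubation; cpd (15 conc) + CITCO 50 nM final; 24 h, 37 C/5% CO2; ONE-Glo, luminescence.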

[17] = biological target: Nuclear receptor subfamily 1 group I member 3 (Homo sapiens) (UniProt Q14994); experiment: qHTS assay to identify small molecule agonists of the constitutive androstane receptor (CAR) signaling pathway (AID 1224839);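 also: HepG2 cells stably carrying human CAR and a CYP2B6 luciferase reporter; series mostly up to about 92 µM; nearly all actives have a fitted effect of over 15% in size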
Outline: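 Stable hCAR/CYP2B6-2.2kb HepG2 line in DMEM with 10% FBS; compounds (15 concentrations) and 0.75 uM PK11195 final, 24 h at 37 C/5% CO2, then ONE-Glo luminescence after 30 min.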

[18] = qHTS assay to identify small molecule antagonists of the estrogen related receptor signaling pathway with the pleiotropic PPARgamma coactivator (PGC) from Tox21 10K library - cell viability counter screen (AID 1224840; active = well fitted cell-killing curve with a large enough effect in the repeat runs, not every such curve was filed as active; also: nearly all actives have a fitted effect of over 40% in size)
Outline: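 PGC/ERR cells, 2,000/well; 6 h pre-incubation 37 C/5% CO2; cpd in DMSO via pin tool; 17.5 h 37 C; CellTiter-Fluor, 30 min; fluorescence.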

[19] = qHTS assay to identify small molecule agonists of the retinoic acid receptor (RAR) signaling pathway (AID 1159553)
Outline: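 Luminescence from a RARE-driven luciferase reporter in C3RL4 cells served as the read-out, measured after 30 min with detection reagent at room temperature. Compounds in DMSO were applied for 6 hr at 37 C following overnight seeding.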

[20] = qHTS assay to identify small molecule antagonists of the retinoic acid receptor (RAR) signaling pathway (AID 1159552; also: nearly all actives have a fitted effect of over 50% in size)
Outline: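 Overnight-plated C3RL4 reporter cells get compound, then retinol to 1 uM final; plates sit 6 hr at 37 C, 5% CO2. A luciferase reagent is added and light output recorded after 30 min at room temperature.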

Measured: Potency

Chain of Retinoic acid receptor RXR-alpha (Homo sapiens) (P19793 whole entry, looked up): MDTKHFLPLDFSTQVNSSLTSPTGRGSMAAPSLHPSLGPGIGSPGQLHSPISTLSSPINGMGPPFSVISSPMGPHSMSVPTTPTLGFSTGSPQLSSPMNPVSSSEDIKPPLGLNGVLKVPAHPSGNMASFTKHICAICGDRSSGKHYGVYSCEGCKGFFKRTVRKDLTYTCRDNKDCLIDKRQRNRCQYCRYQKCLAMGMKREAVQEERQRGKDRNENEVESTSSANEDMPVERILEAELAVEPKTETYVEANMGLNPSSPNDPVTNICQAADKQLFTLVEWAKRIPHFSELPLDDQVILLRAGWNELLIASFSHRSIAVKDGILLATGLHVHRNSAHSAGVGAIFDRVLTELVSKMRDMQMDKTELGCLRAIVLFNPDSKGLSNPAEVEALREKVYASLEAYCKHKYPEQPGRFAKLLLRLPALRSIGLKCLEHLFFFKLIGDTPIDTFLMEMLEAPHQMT
Chain of Nuclear receptor subfamily 1 group I member 3 (Homo sapiens) (Q14994 whole entry, looked up): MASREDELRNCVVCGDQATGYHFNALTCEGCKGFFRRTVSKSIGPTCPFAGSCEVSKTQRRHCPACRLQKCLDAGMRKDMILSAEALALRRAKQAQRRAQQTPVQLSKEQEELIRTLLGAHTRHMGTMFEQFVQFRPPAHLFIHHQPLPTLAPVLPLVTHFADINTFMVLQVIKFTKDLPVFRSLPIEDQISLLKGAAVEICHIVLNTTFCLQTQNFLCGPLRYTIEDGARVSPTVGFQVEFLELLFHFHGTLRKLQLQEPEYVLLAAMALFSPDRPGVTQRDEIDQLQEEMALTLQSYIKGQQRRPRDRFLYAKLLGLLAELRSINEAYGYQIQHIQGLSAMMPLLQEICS
Chain of Luciferin 4-monooxygenase (Photinus pyralis) (P08659 whole entry, looked up): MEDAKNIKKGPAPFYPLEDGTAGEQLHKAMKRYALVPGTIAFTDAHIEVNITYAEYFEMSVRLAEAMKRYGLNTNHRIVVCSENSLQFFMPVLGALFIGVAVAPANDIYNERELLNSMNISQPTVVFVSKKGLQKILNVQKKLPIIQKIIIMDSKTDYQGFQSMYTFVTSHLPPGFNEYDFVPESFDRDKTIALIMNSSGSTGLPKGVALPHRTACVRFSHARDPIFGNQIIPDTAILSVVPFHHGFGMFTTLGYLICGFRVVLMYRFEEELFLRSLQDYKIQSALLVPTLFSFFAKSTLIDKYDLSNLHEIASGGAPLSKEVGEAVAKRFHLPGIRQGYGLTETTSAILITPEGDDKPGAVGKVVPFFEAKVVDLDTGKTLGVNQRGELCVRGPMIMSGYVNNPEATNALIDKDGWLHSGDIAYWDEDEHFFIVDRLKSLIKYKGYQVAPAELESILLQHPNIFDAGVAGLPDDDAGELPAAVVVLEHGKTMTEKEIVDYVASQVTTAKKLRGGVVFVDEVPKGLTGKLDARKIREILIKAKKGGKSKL

CCCCCC(=O)CC
not listed: [19] | [20]
inactive: all other assays above

COC(=O)C(c1ccccc1Cl)N1CCc2sccc2C1 (centres undefined)
not listed: [14] | [17] | [20]
inactive: all other assays above

CN1CCN(C(=O)C2CCCCC2)CC1
not listed: [1] | [20]
inactive: all other assays above

CC(CN1CC(=O)NC(=O)C1)N1CC(=O)NC(=O)C1 (centres undefined)
not listed: [1] | [17] | [20]
inactive: all other assays above

COc1cc(NS(=O)(=O)c2ccc(N)cc2)ncn1
not listed: [12] | [19] | [20]
inactive: all other assays above

O=C[C@@H](O)[C@H](O)[C@H](O)CO
not listed: [1] | [19] | [20]
inactive: all other assays above

COc1ccccc1N1CCN(CC(O)COc2cc(OC)c(OC)c(OC)c2)CC1 (centres undefined)
not listed: [12] | [16] | [19]
inactive: all other assays above

O=C(O)P(=O)(O)O
not listed: [14] | [20]
inactive: all other assays above
